Measurements reported in PubChem BioAssay (NCI).
About 79,000 compounds went through this panel and 15% of them were active in at least one assay; those are over-represented in the sample as a whole. Unmarked numbers belong to inactive results. Active and inactive are the calls of the source. Rule as the data show it: active = growth inhibition above about 70%; inactive = the rest.

How the values were obtained:
[1] = NCI Yeast Anticancer Drug Screen. Data for the rad50 strain (AID 155);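 also: 0% = growth of vehicle-only cultures of the same strain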; conditions: S. cerevisiae rad50 strain growth inhibition, hits give high values
How it was run: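 Genetically altered yeast (DNA repair pathway); compound treatment; growth inhibition vs vehicle ctrl.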

[2] = NCI Yeast Anticancer Drug Screen. Data for the mec2-1 strain (AID 157); conditions: S. cerevisiae mec2-1 strain, hits give high values
How it was run: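 Strain: mec2-1 (DNA repair/cell cycle alteration). Compound exposure, then growth measured; inhibition expressed relative to vehicle.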

[3] = NCI Yeast Anticancer Drug Screen. Data for the sgs1 mgt1 strain (AID 161);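 also: 0% = growth of cultures given vehicle only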; conditions: S. cerevisiae sgs1 mgt1 strain, hits give high values
How it was run: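 Genetically altered yeast, compound exposure, growth inhibition relative to vehicle.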

[4] = NCI Yeast Anticancer Drug Screen. Data for the cln2 rad14 strain (AID 165);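 also: 0% = growth equal to vehicle treated cultures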; conditions: S. cerevisiae cln2 rad14 strain, hits give high values
How it was run: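 Compounds are applied to the cln2 rad14 yeast strain, and growth is then compared with that of vehicle-treated cultures to give inhibition.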

[5] = NCI Yeast Anticancer Drug Screen. Data for the bub3 strain (AID 167); conditions: S. cerevisiae bub3 mutant strain, hits give high values
How it was run: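 Yeast carrying a defined mutation is treated with each compound, and growth is compared with that of vehicle-exposed cells to give inhibition.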

[6] = NCI Yeast Anticancer Drug Screen. Data for the mlh1 rad18 strain (AID 175); conditions: S. cerevisiae mlh1 rad18 strain growth inhibition, hits give high values
How it was run: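 Read-out is yeast growth inhibition, calculated against vehicle-only controls. The compound was applied to a strain engineered with DNA damage repair alterations.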

[7] = at 5.0 µM (retest, dose inferred, filed as 0.5)
[8] = at 50.0 µM (retest, dose inferred, filed as 5.0)

Row | SMILES | growth inhibition [1, 7] | growth inhibition [1, 8] | growth inhibition ([1]; at 50.0 µM) | growth inhibition [2, 7] | growth inhibition [2, 8] | growth inhibition ([2]; at 50.0 µM) | growth inhibition [3, 7] | growth inhibition [3, 8] | growth inhibition ([3]; at 50.0 µM) | growth inhibition [4, 7] | growth inhibition [4, 8] | growth inhibition ([4]; at 50.0 µM) | growth inhibition [5, 7] | growth inhibition [5, 8] | growth inhibition ([5]; at 50.0 µM) | growth inhibition [6, 7] | growth inhibition [6, 8] | growth inhibition ([6]; at 50.0 µM)
1 | NNc1nc(Nc2ccccc2)nc(Nc2ccccc2)n1 | -8% | 93% (active) | 51.9% | -5% | 10% | 42% | -9% | 56% | 45.5% | -9% | 52% | 37.5% | -4% | 44% | 48.5% | -2% | 51% | 41.6%
2 | O=c1cc(CSc2ccc(Cl)cc2)occ1O | 3% | 32% | 44.5% | -2% | 17% | 13.4% | 3% | 72% (active) | 87.2% (active) | 7% | 18% | 13.2% | -3% | 4% | 11.9% | 2% | 51% | 55%
3 | N#CSCN1C(=O)C2CC=CCC2C1=O (configuration not stated) | 14% | 93% (active) | 93% (active) | 2% | 95% (active) | 97.1% (active) | 8% | 94% (active) | 49.5% | 9% | 94% (active) | 49.5% | 6% | 95% (active) | 95.5% (active) | 11% | 96% (active) | 50.4%
4 | C=CCNc1nc2c(s1)C(=O)c1ccccc1C2=O | 95% (active) | 98% (active) | 90.8% (active) | 99% (active) | 99% (active) | 93.3% (active) | 100% (active) | 99% (active) | 93.9% (active) | 76% (active) | 99% (active) | 91.8% (active) | 99% (active) | 99% (active) | 91.9% (active) | 98% (active) | 98% (active) | 88% (active)
5 | CCOC(=O)/C=C(\C)c1ccc([N+](=O)[O-])cc1 | -158% | -127% | 36.1% | -49% | -51% | -17.3% | -65% | -57% | -17.9% | -63% | -69% | -94.7% | -63% | -54% | 17.1% | -153% | -114% | 3.95%
6 | O=[N+]([O-])c1cccc(F)c1O | 5% | 87% (active) | 52.5% | 6% | 79% (active) | 33.1% | 6% | 78% (active) | 42.5% | 6% | 65% | 0.25% | 0% | 73% (active) | 11.3% | 0% | 89% (active) | 78.3% (active)
7 | COc1ccc2c(c1)n([O-])c1cc(C#N)ccc1[n+]2=O | 94% (active) | 97% (active) | 96.1% (active) | 50% | 97% (active) | 45.6% | 41% | 80% (active) | 35.9% | 17% | 59% | -11.7% | 33% | 87% (active) | 44.9% | 73% (active) | 96% (active) | 28.6%
8 | CSC(SC)=C1C(=O)NC(Cc2ccccc2)C1=O (configuration not stated) | 6% | 50% | 80.1% (active) | 1% | 35% | 36.1% | 0% | 66% | 71.8% (active) | 2% | 24% | 37.5% | 1% | 34% | 50.3% | 5% | 68% | 83% (active)
9 | O=C1OC(C2OC(=O)C(=O)C2C(=O)c2ccc([N+](=O)[O-])cc2)C(C(=O)c2ccc([N+](=O)[O-])cc2)C1=O (configuration not stated) | 5% | 57% | 91.6% (active) | 14% | 44% | 59.1% | 10% | 86% (active) | 91.5% (active) | 11% | 22% | 64.2% | 5% | 39% | 56.6% | 6% | 53% | 96.5% (active)
10 | C=C(Br)CN(CC(=C)Br)C(C)=O | 17% | 21% | -11.7% | 17% | 14% | -11.1% | 25% | 16% | -2.5% | 15% | 24% | -45.4% | 14% | 10% | -1.4% | 22% | 21% | -53.9%
11 | COc1cccc2nc3c(C(=O)NCCN(C)C)cccc3cc12 | 60% | 94% (active) | 81.7% (active) | 15% | 43% | 15.9% | 24% | 56% | 10.4% | 15% | 49% | -7.1% | 22% | 47% | -50.6% | 24% | 65% | 0.05%
12 | CN/N=C(\C)C(CN1CCCCC1)C(C1=C(O)c2ccccc2OC1)c1ccccc1 (configuration not stated) | 25% | 25% | 69.8% | 25% | 25% | 57.6% | 9% | 9% | 78.7% (active) | -1% | -1% | 66.7% | 10% | 10% | 67.7% | 25% | 25% | 72% (active)
13 | O=C(CCCSCCCC(=O)NNc1ccccc1)NNc1ccccc1 | 31% | 88% (active) | 96.2% (active) | 16% | 95% (active) | 40.7% | 30% | 94% (active) | 87.4% (active) | 21% | 92% (active) | 86.7% (active) | 45% | 98% (active) | 96.5% (active) | 54% | 98% (active) | 97.8% (active)
14 | CC(/C=C/c1ccco1)=N\NC(=S)NCC(C)C | 13% | 80% (active) | 63.5% | -20% | 53% | 61.9% | 38% | 86% (active) | 81.2% (active) | 16% | 61% | 64.4% | 30% | 87% (active) | 83.5% (active) | 25% | 88% (active) | 75.5% (active)
15 | Cc1cc(C2c3ccccc3-c3ccccc32)cc(C)c1O | 9% | 7% | 98.3% (active) | 4% | 5% | 98.6% (active) | 4% | 8% | 98.8% (active) | -1% | -9% | 97.3% (active) | -1% | 8% | 97.2% (active) | 7% | 18% | 98.5% (active)
16 | COc1ccc2nc3cc(Cl)ccc3c(NCCCCCCNc3c4ccc(Cl)cc4nc4ccc(OC)nc34)c2n1 | 5% | 87% (active) | 96.9% (active) | 6% | 74% (active) | 98.2% (active) | 5% | 82% (active) | 98.2% (active) | 4% | 80% (active) | 91.5% (active) | 3% | 92% (active) | 96.8% (active) | 2% | 82% (active) | 96.5% (active)
17 | OC(c1ccccc1)c1cccc(Br)c1 (configuration not stated) | -2% | 67% | 76.5% (active) | -11% | 77% (active) | 59.8% | -13% | 55% | 52.9% | -1% | 48% | 42.6% | -3% | 68% | 30.1% | 14% | 77% (active) | 87.2% (active)
18 | c1ccc(-c2ccc(-c3cnc(-c4ccc(-c5ccccc5)cc4)o3)cc2)cc1 | 4% | 30% | 90.2% (active) | 3% | 46% | 53.4% | 1% | 66% | 93% (active) | -1% | 42% | 41.1% | 8% | 31% | 93.2% (active) | -6% | 64% | 92.8% (active)
19 | CSC1=NSC(c2ccccc2)=C(c2ccccc2)S1 | 7% | 9% | 7.95% | -15% | 10% | -1.45% | -11% | 0% | 27.8% | 33% | 88% (active) | 62.5% | 9% | 43% | 43.1% | 5% | 16% | 10.2%
